Experimental data from the supplement of paper PMC11417369.
Whole data set: some 25,000 sequences, median “ln(normalized median fluorescence intensity)” near 7.1, cut for the highest 2% near 10. The list comes from a sample in which the highest values are over-represented; it also holds similar and randomly drawn sequences.

system: PfSIP2 AP2 domain 1 (GST-tagged); assay: gcPBM binding intensity (ln(normalized median fluorescence intensity)); higher = stronger DNA binding
Procedure, shortened: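 Using an Agilent 4 × 180k array, primer-extended double-stranded 36-bp intergenic genomic probes and negative controls were exposed for 1 h to GST-fused P. falciparum DNA-binding domains expressed in E. coli. Binding was carried out in 1× PBS with 1% milk, 0.2 mg/ml BSA, 0.5% salmon testes DNA and 0.03% Triton X-100, and protein was detected with Alexa488 anti-GST antibody and a 488 nm scan. Binding intensity is the highest Masliner-normalised natural-log median intensity across replicate spots of either probe orientation.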

Sequence	gcPBM binding intensity (ln)
AAAAAAAAAAAAAAAGCACACACCAATGAGCAGCTT [CACACA_site1845]	7.62
TGCTTTTCTTTTTGCACACTTATGCATATATATATA [CACACA_site2583]	9.5
TATAATAATATAATGGTGCATGTATATAACCATATA	10.7
AAAAAAAAAAAAAACACACACATGCACATCATATTA [CACACA_site4467]	7.43
TTTTTCATTTAGCTTTTACACACTATATATTATTGA [CACACA_site7888]	7.16
ATGCACTCATTGTGCACACGCATATTACGAAAAGAA [CACACA_site2638]	10.2
CATCTCATATTTTGAAGTACTAAGAAAAGATATAAA [XGTACX_site6867]	7.07
GTAGATATTTATTGAGTGCATGTTATAAAGGGAAAA [GTGCAC_site9481]	9.62
TGTTATTAAAATATAGTGCATAATTAACCATTATAA [GTGCAC_site9594]	8.63
TTTTATTTTCGATGATGTACATTAAATTATACAGTA [XGTACX_site6053]	7.01
CTATAATATTAGTGCACACACAAAAATGTACTAAAC [CACACA_site6442]	11.3
AATTATGCACAAATCACACATATAAAATAAAAAGTG [CACACA_site4474]	7.87
ATATATAAAAATTAGGTGCATTAAATTAAAATATAT	10.3
TATAATAATATTTATTGTACAATTAGTTTAATTCAT [XGTACX_site272]	7.08
TATATAATCGAGTGCACACACAAAAAAAAAGTGAAC [CACACA_site1483]	10.8
GACTGAACAACATAATGTACATTTATAAGTATATAT [XGTACX_site3813]	7.15
ATGTATATATTTACGTGTACATATTCATGTGATATC [XGTACX_site5871]	7
TTATATATTTATATATGTACACATTTTACCATTTTT [XGTACX_site2142]	6.9
ATATCATTTTCCTGCACACATAAATTTATATAATAT [CACACA_site1048]	7.82
ATATATATATATATATGTACATATATTTGTAATGTC [XGTACX_site8074]	9.37

Sequence	gcPBM binding intensity (ln)
TTTATAAATATTCTCACACACTTTTTATTTTAACAA [CACACA_site6454]	6.93
ATGAAATTTATATCATGTACATACAAGAGAAAAAAA [XGTACX_site3326]	7
AATAATAAAAAAAGTGCACACACATAATATATATAT [CACACA_site9100]	10.6
TCTAACATATCTTTAATACACACTTAAAAAAGTACT [CACACA_site652]	7.03
AAACATTTATCAATGAATCTTTTAATAAGTGTAAAG [XGTACX_negctrl_site80]	6.79
AATTATATGAAATAAACACACATATGTAATATTACA [CACACA_site1928]	6.76
AAAAAGAACACAAAAAGTACAAAAATTATAATGATA [XGTACX_site2676]	6.98
TTGTTCTTATTTCATTTTTATATGATATTTCATTAT [CACACA_negctrl_site1619]	7.17
AAAAAAAAAAAAAAAGTGCATATATAAATATTGTAT [GTGCAC_site9459]	9.58
AAAAAAAAAAAAAAAGTGCACTGAAAATATATTGAA [GTGCAC_site9395]	10.9
TATAAAAATGTGCACACACACACATATTTATATTTA [CACACA_site6826]	8.97
AAACCCTATTCAATGCAATAATTTTATAATTTTTTT [TGCATGCA_negctrl_site434]	6.91
ACAAATTGTTAAAGGTGTACAATACATATATAAGAA [XGTACX_site4906]	7.38
TTTATTTTAAAATATAGTACGCAAATAAAAATAAAT [XGTACX_site7783]	7.33
AATTTATAAATAATTAATTTGATAAATTATAAAGGG [GTGCAC_negctrl_site544]	7.02
CATTTGCACACGCACACACACATAAAAAGAAAAATA [CACACA_site6297]	7.71
AAAATCTAATATAATGCACACATAAAAAAAAAATCA [CACACA_site8871]	7.17
TTATTTATTTATATAGTGCAATAAACACATAAATAG	8
CGATTTTTTAAGTTTGTGCACTTAAAAACTATAACA	9.78
TATATATTATGACCACCACACACCTATACACATAAC [CACACA_site8773]	7.3

Sequence	gcPBM binding intensity (ln)
TTTTTCTTTTTTTTTTTAATAATATATAACAAATTT [CACACA_negctrl_site1724]	6.81
AATAATAATAAAAAGGTGCTGAAATATTTTTATTAT [GTGCAC_site9763]	8.38
TTTTATCATCTTTTTACATTATGTATAAATATTTTC [CACACA_negctrl_site206]	6.99
ATAACAAAATGAAGAGTGCATTACCAAGTGGGTAAA [GTGCAC_site9450]	8.64
CATGTATTTTATATTACACACTAATATTATATATAT [CACACA_site1508]	7.51
TATATATAGAAACACACACACACATATATATATATA [CACACA_site4116]	9.25
AATATAATATTATATAGTACATATTTCTTTTATTTT [XGTACX_site22]	6.82
ATCATATTTATGTTGGTGCATTATACATAAAGTTTA [GTGCAC_site9574]	10.2
TATATATATATATGGGTGCATTTTTTTGTCCATGTA [GTGCAC_site9868]	10.7
ATGGTGCAACATTATGCACACCGTTAAATAACTAAT [CACACA_site9280]	11.8
AAAAAAAAAACAAATACACACGCACCCAAAAAAAAA [CACACA_site8166]	10.1
AATATTTACAGACATGCGCACACATAAATAAATAAT [CACACA_site8760]	8.81
AGGTCTGTTTTATATTGTACATAAAAAGTGCACATG [XGTACX_site4529]	11.4
AATGTACACCCACCCACACACAAACAAATATATATA [CACACA_site5521]	7.62
CTTGGGAAGTATTCAGTGCAAAATATAAGCAGGTCA [GTGCAC_site9758]	7.75
AGCATTTTAAGTTATACACACATTTTGAATCTATAT [CACACA_site7599]	6.89
GTCTATATATTTTAGGTGCAACGTAAATGTAAAAAT	10.7
ATAATGTAAAAGTAAACACACACATATATATATACA [CACACA_site8793]	7.06
CCATATTTCATTAATGAACACACAAAGAGGTATATA [CACACA_site8431]	7.11
CGCGCACCCAGACACACACACACACCGATATATATA [CACACA_site8687]	10.6
